Hit rate of the full screen: of about 5,700 compounds, about 280 (4.9%) were called active. How the calls were made is not given here. The list is a sample of the results.
Experiment: exo-erythrocytic parasite development inhibition – imaging, Malaria Box, P. yoelii, HepG2-A16-CD81EGFP, dose response (AID 602156)
Settings: P. yoelii liver stage in HepG2-A16-CD81EGFP

outcome, inactive:
CC(C)(C)CC(=O)NCCCCNc1ccnc2cc(Cl)ccc12, O=C(Nc1ccc(-c2nc3ccccc3[nH]2)cc1)c1cccc(C(=O)Nc2ccc(-c3nc4ccccc4[nH]3)cc2)n1, O=C(Nc1ccc(-c2nc3ccccc3[nH]2)cc1)c1ccc(-c2cccc([N+](=O)[O-])c2)o1, CCc1ccccc1N(CC(=O)NC1CCCCC1)C(=O)CCC(=O)Nc1ccccn1, Oc1ccc(-c2ccccc2)cc1CNC1CCCCC1, CCOC(=O)c1c(C)[nH]c(C)c1S(=O)(=O)N1CCCC(C(=O)N2CCN(c3cccc(C)c3C)CC2)C1 (stereo not given), CC1CN(C(=O)C(Cc2c[nH]c3ccccc23)NC(=O)CCl)CCN1C(=O)Nc1ccccc1 (stereo not given), Cc1ccc(C=Cc2ccc3ccccc3[n+]2C)cc1, COc1ccc(-c2c[n+](CC(=O)c3ccccc3)c3n2CCC3)cc1, COc1ccc(OC)c(-c2ccc(O)c(CNCC(C)c3ccccc3)c2)c1 (stereo not given), Fc1cc(F)c(C2SCCN2C(=S)Nc2cccc(C(F)(F)F)c2)c(F)c1 (stereo not given), COc1cccc2cc(C(=O)Nc3cccc(C(F)(F)F)c3)c(=O)oc12, CC(C)(C)CC(C)(C)Nc1c(-c2ccccc2OC(=O)c2cccc(Br)c2)nc2ccccn12, COc1ccccc1C=CC1=NC(=Cc2ccc(SC)cc2)C(=O)O1, O=C(Cn1cc([N+](=O)[O-])nc1[N+](=O)[O-])N1CCN(c2ccc(F)cc2)CC1, CCOc1ccc(C=C2SC(=Nc3ccccc3)NC2=O)cc1OC, CCOC(=O)C1CCN(C(=O)CN2C(=O)c3ccccc3C2c2c[nH]c3ccccc23)CC1 (stereo not given), N#CC(=Cn1cc(Cc2ccc(Cl)cc2Cl)c2ccccc21)c1nn(CCO)c(N)c1C#N, Cc1nnc2sc(SCc3ccc([N+](=O)[O-])cc3)nn2c1=O, CC1CCN(S(=O)(=O)c2ccc(C(=O)NCc3ccco3)cc2)CC1, CCN1CCCC1CNc1ncnc2c1[nH]c1ccc(C)cc12 (stereo not given), c1ccc(CCCNc2ccnc3cc4ccccc4cc23)cc1, COCCn1c(SCC(=O)c2ccc(C)cc2C)nnc1-c1ccco1, CCN(CC)CCNc1ncnc2c1[nH]c1ccc(Br)cc12, CC(C)CNC(=O)c1cnc(NCCCN2CCCC2)nc1NCC1CCCCC1, CC[n+]1c(/C=C2\Sc3oc4ccccc4c3N2C)ccc2cc(C)ccc21, c1ccc(Nc2nc(NCC3CCCO3)c3ccccc3n2)cc1 (stereo not given), COc1ccccc1N1C(=N)SC(=Cc2ccc(OCc3ccccc3F)cc2)C1=O, CC[N+](CC)=c1scc(-c2ccc([N+](=O)[O-])cc2)s1, COc1cc(C(=O)NCCc2cc3ccccc3[nH]2)ccc1OC1CCN(CC(c2ccccc2)c2ccccc2)CC1, O=C(NCCCCCCCCCCNC(=O)Nc1ccc(C2=NCCCN2)cc1)Nc1ccc(C2=NCCCN2)cc1, COc1ccc(-c2csc3nc(COc4cccc(C)c4)nn23)c(O)c1, CCCCN(C)C(=O)CSc1nc(NCc2ccccc2)c2ccccc2n1, Cc1ccc(N=C2SC(=Cc3c(Cl)cccc3Cl)C(=O)N2c2ccc(C)c(C)c2)cc1C, CCCCCCC(=O)Oc1ccccc1-c1nc2ccccn2c1NC(C)(C)CC(C)(C)C, CN(CCCNc1ccnc2cc(Cl)ccc12)C(=O)c1ccc(Cl)c(Cl)c1, Cc1c(Cl)cccc1NC(=O)C1C(C(=O)O)C2C=CC1C21CC1 (stereo not given), CCCCCCN(C(=O)c1ccccc1)C(CC)c1nc2ccccc2c(=O)n1-c1ccccc1OC (stereo not given), CCCCCN(C(=O)c1ccc(Br)cc1)C(CC)c1nc2ccccc2c(=O)n1-c1ccccc1OC (stereo not given), O=c1c2c(nc3cc(-c4ccc(Cl)cc4)[nH]n13)CCCC2, O=c1c2c(nc3cc(-c4ccc(-c5ccccc5)cc4)[nH]n13)CCCC2, Cc1cccc(OCC(=O)Nc2cccc(NC(=O)COc3cccc(C)c3)n2)c1, CCc1ccc(C(C)=NNc2nc(-c3ccccc3)cc(=O)[nH]2)cc1, Cc1cccc(NS(=O)(=O)c2ccc3[nH]c(=O)ccc3c2)c1C, COc1cc(/C=C(\C#N)c2nc3ccccc3[nH]2)ccc1OCc1ccc(C)cc1, Clc1ccc(Nc2nc(Nc3ccc(Cl)cc3)c3ccccc3n2)cc1, CCc1ccc(-n2c(C(CC)N(CCc3ccccc3)C(=O)c3cc(OC)cc(OC)c3)nc3ccccc3c2=O)cc1 (stereo not given), CCCCCCN(C(=O)COCc1ccccc1)C(C)c1nc2ccccc2c(=O)n1-c1cccc(Cl)c1C (stereo not given), Cc1ccc2c(c1)c(-c1ccccc1)c(-c1ccccc1)n2CC(O)CN1CCN(Cc2ccccc2)CC1 (stereo not given), CC1CC(C)CN(c2ccc([N+](=O)[O-])cc2-c2nn[nH]n2)C1 (stereo not given), COc1ccc(C=NNc2nc3ccc(Cl)cc3[nH]2)cc1OC, COc1ccc(C=C2SC(=N)N(c3ccc4c(c3)OCO4)C2=O)cc1OC, COc1ccc(C(OCC(=O)N2CCN(Cc3ccccc3)CC2)c2ccccc2)cn1 (stereo not given), O=C(Nc1ccc(C2=NCCN2)c(Cl)c1)c1cccc(C(=O)Nc2ccc(C3=NCCN3)c(Cl)c2)c1, CC1CC(C)CN(S(=O)(=O)c2ccc(C(=O)Nc3ccc(-c4nc5ccccc5o4)cc3)cc2)C1 (stereo not given), Cc1ccc2cc3c(N)c4cccc(C)c4nc3nc2c1, CCOc1ccc(Nc2[nH]c(=O)sc2C2=c3cc(Br)ccc3=NC2=O)cc1, Cc1ccc(O)c(NC(=O)c2cnn3c(C(F)(F)F)cc(-c4ccc(F)cc4)nc23)c1, O=C(C=Cc1cccnc1)C12CC3CC(CC(C3)C1)C2, O=C1NN(c2ccccc2)C(=O)C1=C1C(=O)N(Cc2cccc3ccccc23)c2ccccc21, Cc1cc2ncn(N=Cc3cccnc3)c2cc1C, CCOC(=O)c1c(C)n(-c2ccccc2)c2ccc(OC(=O)c3ccccc3NC(=O)CC)cc12, CC(C)=CCCC(C)=CCCC(C)NCCN1CCNCC1 (stereo not given), C=CCNC(=O)c1ccc2c(c1)N=CN(CCOc1ccccc1)C2, Cn1c(SCC2CCCO2)nnc1C1CCN(C/C=C/c2ccccc2)CC1 (stereo not given), Cc1cc(S(=O)(=O)N2CCN(Cc3ccccc3)CC2)ccc1-n1cnnn1, COc1ccc(S(=O)(=O)ON=C2C=C(C(C)C)C(=O)C=C2C)cc1, COc1ccc(NC(=O)C2c3ccccc3C(=O)N(CC(C)C)C2c2cccs2)cc1OC (stereo not given), COc1ccc(NC(=O)/C=C/c2ccccc2Cl)cc1, O=C1CC(c2ccccc2)CC2=C1C(c1cc(F)ccc1F)Nc1ccccc1N2 (stereo not given), CCCCCCCCCC(=O)N1CCN(C(CC)c2nc3ccccc3c(=O)n2C)CC1 (stereo not given), CC(c1nc2ccccc2c(=O)n1-c1ccc(Br)cc1)N1CCN(S(=O)(=O)c2ccc3ccccc3c2)C(C)C1 (stereo not given), CCCCCCCCC(=O)N1CCN(C(CC)c2nc3ccccc3c(=O)n2C)CC1 (stereo not given), CCC(NC1CCCCC1)c1nc2ccccc2c(=O)n1C (stereo not given), CCCCC(CC)C(=O)N1CCN(C(C)c2nc3ccc(Cl)cc3c(=O)n2C)CC1 (stereo not given), CC(c1nc2ccc(Cl)cc2c(=O)n1C)N1CCN(C(=O)C(C)(C)C)CC1 (stereo not given), COc1ccc(/C=C2\N=C(c3ccc(Cl)cc3)N(c3ccccc3)C2=O)cc1OC, O=C(NCCCNC(=O)Nc1cccc(C2=NCCN2)c1)Nc1cccc(C2=NCCN2)c1, CC(C)c1ccc(NC(=O)C=Cc2ccccc2Cl)cc1, COC(=O)c1sccc1S(=O)(=O)N1CCCC(c2[nH]ncc2-c2ccccc2)C1 (stereo not given), Cc1cccc(Nc2nc3nonc3nc2NN=Cc2cccs2)c1C, O=C(NCCC(c1ccccc1)c1ccccc1)c1cccc([N+](=O)[O-])c1, COC(=O)c1ccc(C=NNc2cc(C)nc3ccc(OC)cc23)cc1, O=S(=O)(/C=C/c1ccccc1)NCCCCNc1ccnc2cc(Cl)ccc12, CCN(CC)Cc1cc(Nc2nc3ccccc3[nH]2)cc(CN(CC)CC)c1O, CC[n+]1c(C=C2Sc3ccccc3N2C)ccc2ccc(C)cc21, O=C(CNCCc1ccccc1)NC(c1ccccc1)c1ccccc1, O=C(c1c2c(nc3ccccc13)CCC2)N1CCc2ccccc21, O=C(O)c1cc([N+](=O)[O-])ccc1Oc1cncc(Cl)c1, CCCN(CCC)CC(O)COc1ccccc1C(=O)Nc1ccccc1 (stereo not given), CCn1c(SCC(=O)N(c2ccccc2)c2ccccc2)nc2sc3c(c2c1=O)CCN(C)C3, Cc1cccc(CCNc2cc(C)nc3ncnn23)c1, COc1ccccc1N1CCN(C(=O)Nc2ccc3ccccc3c2)CC1, Oc1ccc(-c2cnccn2)cc1CNC1CCN(Cc2ccccc2)CC1, CC1(C)C2CCC1(C)C(NCc1ccccc1O)C2 (stereo not given), COc1ccc(OC)c(-c2ccc(O)c(CNCc3ccccc3OC)c2)c1, COc1cccc(CNC(=O)[C@@H]2CNC[C@H]2c2ccc(C(F)(F)F)cc2)c1, COc1ccc(CNC(=O)C2CNCC2c2ccc(C(F)(F)F)cc2)cc1 (stereo not given), CCCCCN1/C(=C\C=C\c2n(CC)c3cc(Cl)c(Cl)cc3[n+]2CCCCC)N(CC)c2cc(Cl)c(Cl)cc21, COc1ccc(-c2cc(C(=O)NCc3cccnc3)no2)cc1OC

— PubChem BioAssay AID602156 (GNF / Scripps Winzeler lab, 2011)
